Shown are actives, neighbours in structure and some others; about 3% of the full set was active somewhere.
TbPYK inhibitor – T. brucei pyruvate kinase inhibition; TbPYK enzyme, Kinase-Glo Plus ATP luminescence, 45 min; Potency, µM (doses to about 76.8 µM), usual class: inhibitors; actives 0.12% (n = 410,000); AID 624173; further: nearly all actives have a fitted effect of over 50% in size
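In this concentration-response screen, enzyme-free wells defined baseline while DMSO plates tracked drift. Each reaction combined TbPYK, substrate, compound and 130 uM ADP for 45 min at room temperature. Kinase-Glo Plus luminescence gave the signal.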
Sm TGR block – inhibitors of Schistosoma mansoni thioredoxin glutathione reductase. Potency, µM (doses to about 114 µM), hits mostly inhibitors. AID 485364. Q962Y6. purified TGR, DTNB reduction, TNB absorbance 405 nm. actives 3% (n = 360,000); further: nearly all actives have a fitted effect of over 60% in size
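TGR 20 nM + NADPH 100 uM (dispensed conc.), cpd preinc 15 min RT; start with NADPH (500 uM addition) then DTNB (15 mM addition). Kinetic TNB absorbance, 405 nm filter. Four-parameter Hill fit across titration.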
LmPK inhibitor – LmPK (Leishmania mexicana) enzyme inhibition | Q27686 | purified LmPK, Kinase-Glo ATP luminescence, 1 h | Potency, µM (titrated, usually from 57.5 µM), usual class: inhibitors | actives 0.37% (n = 290,000)
Target sequence (Q27686 whole entry, looked up): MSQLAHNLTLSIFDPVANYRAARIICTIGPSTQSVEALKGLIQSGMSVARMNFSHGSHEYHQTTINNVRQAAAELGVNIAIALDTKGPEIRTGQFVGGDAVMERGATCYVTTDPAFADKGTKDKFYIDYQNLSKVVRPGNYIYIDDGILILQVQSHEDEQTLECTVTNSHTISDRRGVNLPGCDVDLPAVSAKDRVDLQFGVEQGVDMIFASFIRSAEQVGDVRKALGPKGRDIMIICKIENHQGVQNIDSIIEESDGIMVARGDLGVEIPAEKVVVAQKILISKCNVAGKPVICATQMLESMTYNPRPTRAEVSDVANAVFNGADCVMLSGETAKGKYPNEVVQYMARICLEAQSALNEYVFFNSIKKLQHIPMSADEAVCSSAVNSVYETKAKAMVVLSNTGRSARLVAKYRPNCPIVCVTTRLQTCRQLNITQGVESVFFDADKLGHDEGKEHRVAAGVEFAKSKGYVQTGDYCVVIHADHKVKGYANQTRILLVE
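ATP generated from ADP (0.1 mM) and PEP (0.5 mM) by 0.1 nM LmPK over 1 h at room temperature (pH 7.2 imidazole buffer) was detected by coupled luciferase luminescence. Values were normalized to uninhibited and no-enzyme wells.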
RE007 growth inh – less growth of the S. pombe RE007 Vpr strain; AID 651644; actives 0.21% (n = 360,000); Potency, µM (top dose mostly 92.2 µM), actives largely listed as inhibitors; S. pombe RE007 Vpr strain, BacTiter-Glo ATP luminescence, 24 h; active means well fitted falling curve with a large enough effect; inconclusive means small, poorly fitted or top-dose-only effect; inactive means no such curve, though single readings can be large or run the other way; further: nearly all actives have a fitted effect of over 50% in size
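Fission yeast RE007 carrying one integrated HIV-1 vpr copy, seeded at OD 0.01 in PMG+AL medium with 23 nL pinned compound. Grown 24 h at 30 degrees; viability read by BacTiter-Glo luminescence after 5 min.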
A number is an active result; n = inactive; u = inconclusive; x = no result given; [ ] = remark or other dose. Unless noted, the call rests on the fitted dose curve; in most records, active means well fitted curve in the direction sought with a large enough effect; inconclusive means small, poorly fitted or top-dose-only effect, or another doubt; inactive means no such curve, though single readings can be large; an effect the other way counts as inactive or inconclusive.

SMILES	TbPYK inhibitor	Sm TGR block	LmPK inhibitor	RE007 growth inh
CCOC(=O)C1=C(CN2CCN(c3cc(C)ccc3C)CC2)NC(=O)NC1c1ccc(Cl)cc1 (stereo not drawn)	n	u	x	x
O=C(NC(=S)Nc1ccccc1)c1csnn1	n	14µM	n	n
CC(C)(C)CC(=O)OCC(=O)[C@@]12OC(C)(C)O[C@@H]1C[C@H]1[C@@H]3CCC4=CC(=O)C=C[C@]4(C)[C@@]3(F)[C@@H](O)C[C@]12C	n	x	x	x
COc1ccc(OC)c(-n2c(C)cc(C=O)c2C)c1	n	n	n	n
O=C(COc1ccc(S(=O)(=O)N2CCCCC2)cc1)N1CCN(Cc2ccccc2)CC1	n	28µM	n	n
COc1ccc(Cl)cc1-c1cc(C(=O)NCc2cccc(C(F)(F)F)c2)[nH]n1	n	x	x	n[18.4 µM]
Cc1ccc(S(=O)(=O)Cc2ccc(C(=O)NCc3ccc4c(c3)OCO4)o2)cc1	n	25µM	n	n
O=C(CN1C(=O)CCc2cc(Br)ccc21)Nc1ccc(OC(F)(F)F)cc1	n	n	x	x
COCCCNC(=O)c1ccc(CS(=O)(=O)c2ccccc2OC)o1	n	n	n	n
Cc1ccccc1NC(=O)Cn1c(=O)n(Cc2ccc3c(c2)OCO3)c(=O)c2ccc(C(=O)NC3CCCCC3)cc21	n	n	x	x
CCCCS(=O)(=O)/C=C\C=C/S(=O)(=O)CCCC	u	2.2µM	n	8.9µM
O=c1cc(Cn2ccnc2)c2cc(O)ccc2o1	n	n	n	n
O=C(CNc1ccc2ccccc2c1)N/N=C/c1ccc([N+](=O)[O-])o1	n	n	n	n
O=c1c(CCc2ccccc2)nc2cnc(N3CCNCC3)nc2n1Cc1ccc(F)cc1	n	x	x	x
COc1cccc(CN2CCCN(S(=O)(=O)c3ccc(Br)cc3)CC2)c1	n	40µM	n	n
COc1ccc(CNC(=O)c2ccc(Cn3cc(Cl)cn3)o2)cc1	n	14µM	n	n
CC(C)c1cc(=O)oc2c3c4c(cc12)CCCN4CCC3	n	45µM	n	n
Cc1ccc(CNC(=O)C2CCCN(c3ncnc4c3nc3n4CCCCC3)C2)cc1 (stereo not drawn)	n	n	n	n
COC(=O)[C@@]12C[C@@H](CC(=O)NCCC(C)C)C(=O)N(Cc3ccccc3)C1=CCC(C)(C)C2	x	x	x	n
CN(C[C@H](c1ccccc1)N(C[C@H](Cc1ccccc1)N(CCc1ccccc1)N=O)N=O)N=O	n	u	n	n
O=S(=O)(c1ccccc1)N1CCN(C2CCN(Cc3ccccc3)CC2)CC1	n	n	n	n
COc1cc(OC)cc(-c2c(C#Cc3ccsc3)c3cc(-c4ccc(OC)nc4)ccc3n2C)c1	n	28µM	x	n
Cc1ccc(CS(=O)Cc2ccc(C(=O)NCc3ccc4c(c3)OCO4)o2)cc1 (stereo not drawn)	n	n	n	n
CC(C)c1ncc([N+](=O)[O-])n1C	n	x	x	x
Cc1cc(C(=O)Nc2ccc(Cl)cc2)c(C)n1-c1ccccc1	n	50µM	n	n
SMILES	TbPYK inhibitor	Sm TGR block	LmPK inhibitor	RE007 growth inh
COCCNC(=O)c1ccc(CS(=O)(=O)c2ccccc2OC)o1	n	32µM	n	n
Cc1ccc(NC(=O)c2cc(C)n(-c3ccccc3)c2C)cc1	n	n	u	n
COc1ccc(S(=O)(=O)Cc2ccc(C(=O)NCc3cccnc3)o2)cc1	n	35µM	n	n
COc1ccc(OC)c(N2Cc3cc(C)c(C)cc3C2)c1	n	45µM	n	n
O=C(N[C@@H](Cc1ccc(O)cc1)C(=O)O)c1cccnc1	n	50µM	n	n
Cn1c(Br)nc2c1c(=O)n(CC(O)COc1ccccc1)c(=O)n2C (stereo not drawn)	n	50µM	n	n
O=c1cc(C(F)(F)F)c2cc3c4c(c2o1)CCCN4CCC3	n	n	n	n
COc1cc(C#Cc2c(-c3ccccc3)n(C)c3ccccc23)cc(OC)c1	n	7.9µM	n	n
O=C(Cc1ccc(Cl)cc1)Nc1cccc(S(=O)(=O)N2CCCCC2)c1	n	n	x	n
Cc1ccccc1-c1noc(-c2ccc(NCc3cccnc3)c([N+](=O)[O-])c2)n1	n	n	x	x
O=C(CN1CCCN(S(=O)(=O)c2ccc(Br)cc2)CC1)Nc1cccc(C(F)(F)F)c1	n	35µM	x	x
CCCCS(=O)(=O)/C=C\C1C2C=CC(C2)C1S(=O)(=O)CCCC (stereo not drawn)	n	n	n	n
CCOC(=O)c1cc(C)sc1/N=C/C1C(=O)NC(=S)NC1=O	n	4.5µM	n	n
O=[N+]([O-])C1=CC=C2C(=NC3(CCCCC3)N2O)C1=NC1CCCCC1	n	u	n	n
O=S(=O)(c1ccc(Br)cc1)N1CCCN(Cc2cccc(F)c2)CC1	n	n	n	n
Oc1cc[c]([Hg][Cl])cc1	1.4µM	x	x	x
O=C(NCC(c1ccc(Cl)cc1)N1CCCCC1)c1ccc(F)cc1 (stereo not drawn)	n	n	x	x
O=C(N/N=C/c1ccc([N+](=O)[O-])o1)C(O)c1ccccc1 (stereo not drawn)	n	45µM	n	n
O=C(COc1ccc(S(=O)(=O)N2CCCC2)cc1)N1CCCCC1	n	n	n	n
O=C(CSc1ccc(Cl)cc1)N/N=C/c1ccc([N+](=O)[O-])o1	n	5.6µM	n	n
CCC(=O)Nc1ccccc1-c1nc2ccccc2n(CC(=O)c2ccc(Cl)cc2)c1=O	n	n	x	x
COc1ccccc1CNC(=O)COC(=O)CNS(=O)(=O)c1ccc(C)cc1	n	35µM	n	n
COC(=O)C(C(=O)OC)[C@@H]1c2ccccc2[C@H]2C(=C[C@@H](C)[C@H]3C(=O)N(c4ccccc4)C(=O)[C@H]32)N1C(=O)OC	x	x	n[11.5 µM]	x
CCCCCC(O)CCCC(=O)O (stereo not drawn)	n	x	x	n[18.4 µM]
O=C(CCl)Nc1cccc(S(=O)(=O)N2CCCCCC2)c1	n	11µM	n	x
SMILES	TbPYK inhibitor	Sm TGR block	LmPK inhibitor	RE007 growth inh
CN(C[C@H](Cc1ccccc1)N(C[C@H](c1ccccc1)N(CCc1ccccc1)N=O)N=O)N=O	n	13µM	n	n
N=C1C=CC=C2C1=NC1(CCCCC1)N2O	n	20µM	n	n
Cc1ccc(O)cc1 (tested in a mixture with another compound)	n	x	x	x
O=C(N[C@@H](Cc1ccccc1)C(=O)O)c1ccncc1	n	n	n	n
COc1ccc(S(=O)(=O)Cc2ccc(C(=O)O)o2)cc1	n	n	n	n
CCCCCCCCCCCCCCCC(O)C[N+](C)(C)CCO (stereo not drawn)	n	x	x	35µM
COC(=O)N1C2=C(c3ccccc3[C@@H]1CC(=O)Nc1ccc(Br)cc1)[C@@H]1C(=O)N(c3ccccc3)C(=O)[C@@H]1[C@H](C)C2	x	x	n[11.5 µM]	x
CCCCC(CC)CCC(CC(C)C)OS(=O)(=O)O (stereo not drawn)	n	x	x	x
COc1ccc2c(c1)OC1=C(C(=O)CCC1)C2C1=C(O)CCCC1=O (stereo not drawn)	n	18µM	n	n
CCOCCn1ccc2c(OCC(=O)Nc3cc(C(F)(F)F)ccc3Cl)cccc2c1=O	n	n	x	x
COc1ccc(S(=O)(=O)N2CCN(C3CCN(Cc4ccccc4)CC3)CC2)cc1	n	50µM	n	n
